Only some compounds are listed: those with a hit (about 3.2% of all), similar ones and a draw of the others.
14-3-3 Bad inh: inhibitors of 14-3-3 zeta/Bad binding, primary screen, biochemical, TR-FRET, bovine 14-3-3 zeta; AID 781, 2007; inhibition, % at 21.7 µM; TR-FRET 14-3-3zeta/Dy647-pBad peptide displacement, 1 h; actives 0.71% (n = 220,000);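 active = inhibition above about 70%, limit read from the data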;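 also: 0% = full 14-3-3 plus peptide FRET controls and 100% = background without 14-3-3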
Mcl-1 Bim block: inhibitors of Bim peptide binding to Mcl-1, primary screen, biochemical, bead-based flow cytometry, multiplex | Induced myeloid leukemia cell differentiation protein Mcl-1 (Homo sapiens), Q07820 | Bim peptide-Mcl-1 binding | inhibition, % at 10 µM | actives 0.1% (n = 190,000) | AID 1009, 2008; in the data active = inhibition above about 40%;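 also: 0% = no compound tracer wells and 100% = peptide blocker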
p47phox inh: p47phox/p22phox peptide binding inhibitors, primary screen, biochemical, uHTS, NADPH oxidase regulatory subunit. actives 0.53% (n = 220,000). Neutrophil cytosol factor 1 (Homo sapiens), P14598. fluorescence polarization, 2 h. AID 1274, 2008. inhibition, % at 24.7 µM;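 active = inhibition above about 30%, limit read from the data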;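 also: 0% = p47phox with labelled peptide and 100% = labelled peptide alone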
Target sequence (P14598 whole entry, looked up): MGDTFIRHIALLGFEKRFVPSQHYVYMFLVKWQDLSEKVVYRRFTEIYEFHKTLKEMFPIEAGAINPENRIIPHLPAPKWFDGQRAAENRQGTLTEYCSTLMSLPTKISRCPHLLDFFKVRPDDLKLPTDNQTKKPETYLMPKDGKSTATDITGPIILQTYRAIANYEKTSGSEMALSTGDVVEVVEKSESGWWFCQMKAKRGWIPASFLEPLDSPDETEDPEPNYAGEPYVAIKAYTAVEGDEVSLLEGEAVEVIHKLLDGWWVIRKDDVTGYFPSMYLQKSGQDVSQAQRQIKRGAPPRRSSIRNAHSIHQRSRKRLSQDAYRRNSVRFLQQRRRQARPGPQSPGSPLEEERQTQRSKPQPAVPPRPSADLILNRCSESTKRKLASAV
Mcl1-Bid inh: Mcl-1/Bid binding inhibitors, primary screen, biochemical, TR-FRET, 1536-well | AID 1021, 2008 | TR-FRET Mcl-1/Bid-Dy647 peptide binding | inhibition, % at 21.7 µM | Induced myeloid leukemia cell differentiation protein Mcl-1 (Homo sapiens), Q07820 | actives 0.97% (n = 220,000);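 active = compounds that cut the binding signal by more than half at the single screening dose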;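 also: His-tagged Mcl-1 with europium anti-His antibody binding Bid BH3 peptide; 0% = Mcl-1 plus peptide wells and 100% = peptide-only wells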
Mcl1-Noxa inh: Mcl-1/Noxa binding inhibitors, primary screen, biochemical, TR-FRET, 1536-well. AID 1022, 2008. actives 1.5% (n = 220,000). inhibition, % at 21.7 µM. Induced myeloid leukemia cell differentiation protein Mcl-1 (Homo sapiens), Q07820. TR-FRET Mcl-1/Noxa peptide binding, 2 h;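 active = compounds that cut the protein-peptide binding signal by more than 50% relative to plate controls in a single-dose test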;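 also: His-tagged Mcl-1 with rhodamine Noxa BH3 peptide and terbium anti-His antibody; 0% = Mcl-1 plus Noxa peptide wells and 100% = peptide-only wells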
The depositor's hits bear a star; . = no result shown; [ ] = another dose, or the depositor's remark.

SMILES	14-3-3 Bad inh	Mcl-1 Bim block	p47phox inh	Mcl1-Bid inh	Mcl1-Noxa inh
Nc1cc([N+](=O)[O-])ccc1Nc1ccc(O)cc1	-5	.	-8	-234	72*
CN(C(=O)COC(=O)c1ccccc1C(=O)N1CCN(c2ccccc2)CC1)c1ccccc1	-30	2	8	-50	-3
Cn1c(CCc2nc3ccccc3[nH]2)nnc1SCC#N	15	-3	1	-14	9
O=C(/C=C/c1ccc2c(c1)OCO2)c1ccc[nH]1	-2	-3	81*	-29	12
CC(CCc1ccccc1)NC(=O)CN1CCN(c2ccccc2)CC1 (centres undefined)	-8	-5	-8	-33	14
Cc1cc(Nc2ccccc2)nc(-c2ccccc2O)n1	-11	2	-18	8	25
COCC(=O)Nc1nnc(-c2ccc(C(C)(C)C)cc2)s1	3	0	0	-8	19
COC(=O)c1cn(NC(=O)/C=C/c2ccc(OC)c(OC)c2)c(=O)c2ccccc12	4	-6	-2	15	2
Cc1cc(C(=O)N/N=C/c2cc(N=Nc3ccccc3)ccc2O)n[nH]1	41	0	35*	25	95*
CN(C)C(=O)CS(=O)(=O)c1ccc(Cl)cc1	15	.	12	66*	44
CCCCCOCC1CC(C/C(C)=N/NC(N)=S)C(=O)O1 (centres undefined)	8	-7	5	-91	25
N#CC(C(=O)NC1CCCCC1)=C1CCCCCC1	3	-6	0	-4	-7
Cc1cc(C)n2c(=S)[nH]nc2n1	30	-2	40*	-121	30
O=S(=O)(c1cnc(Cl)c(Br)c1)N1CCN(c2ncccn2)CC1	1	.	-9	5	1
O=C(O)c1ccc2c(=O)n3c(nc2c1)/C(=C/c1cccc(Cl)c1Cl)CCCC3	-5	-1	-6	-11	26
Nc1nc(C2C(=O)CCCC2=O)cs1	71*	0	-93	-30	13
CC1CCCN(CCOCCOc2ccc(Cl)cc2Br)C1 (centres undefined)	71*	-2	-12	31	18
CCc1ccc(OCC(=O)c2c(O)c3ccccc3oc2=O)cc1	-4	-3	-23	-8	29
O=C(CN1C(=O)CSCC1=O)Nc1ccc2c(c1)OCO2	5	-5	-9	-24	53*
COC(=O)c1ccc2c(=O)n(-c3ccc(OC)cc3)c(=S)[nH]c2c1	-8	-64	-6	-42	14
COc1ccccc1OCCCC(=O)Nc1ccc(N2CCOCC2)cc1	-2	1	2	-45	11
O=C(CSc1nnc(-c2ccco2)c(-c2ccco2)n1)c1ccccc1	19	1	4	40	96*
O=C(Nc1ccc2c(c1)nc1n2CCSC1)c1ccco1	-3	-1	-11	5	60*
COc1ccc(OC(=O)c2ccncc2)cc1	-3	0	-15	99*	6
O=C(COC(=O)c1cnccn1)c1cccc([N+](=O)[O-])c1	-13	.	-5	-9	1
SMILES	14-3-3 Bad inh	Mcl-1 Bim block	p47phox inh	Mcl1-Bid inh	Mcl1-Noxa inh
Cc1cc(C)c(Nc2cc(S(=O)(=O)O)c(N)c3c2C(=O)c2ccccc2C3=O)c(C)c1	73*[fluorescence artefact?]	-2	59*	94*	107*
O=C(CN1C(=O)c2ccccc2C1=O)N1CCCCC1	7	-2	-10	99*	20
CCCc1nn2c(=O)c(C(c3ccc(C)cc3)c3c(O)nc4sc(CCC)nn4c3=O)c(O)nc2s1	0	-1	149*	-34	2
N#Cc1ccc(Sc2ccccn2)c([N+](=O)[O-])c1	0	.	2	-5	10
CC1CCCN(CCCOc2ccccc2-c2ccccc2)C1 (centres undefined)	10	-4	31*	16	14
O=[N+]([O-])c1cc(C2Nc3cccc4cccc(c34)N2)ccc1Cl	0	-2	-3	-11	41
COc1ccc(C(=O)CSc2nc(SC)ns2)cc1OC	-9	1	-10	-31	11
CCC(/C=C1\Sc2ccc(OC)cc2N1CC)=C\c1sc2ccc(OC)cc2[n+]1CCCS(=O)(=O)[O-]	-27	5	-241	-35	36
COc1cnn(Cc2ccccc2)c(=O)c1SCc1ccccc1	8	-2	-4	-47	-143
COC(=O)c1c(C)c2c(C)cc3ccccn3c-2c1C(=O)OC	1	0	6	-57	23
Cc1[nH]n(-c2ncc(-c3ccccc3)s2)c(=O)c1C(c1ccc(Cl)cc1)C(C#N)C#N (centres undefined)	-16	0	-45	18	81*
CC(=O)Nc1ccc(-c2ccc3nnc(C)n3n2)cc1	-3	1	-29	-32	6
CCOC(=O)c1c(CN2CCOCC2)oc2ccc(OC)cc12	79*	-3	1	19	26
O=C(O)c1nn2cc(CCO)cnc2c1Cl	-8	-1	-4	-4	8
Cc1ccc2c(c1)CCCN2C(=O)c1c(C)noc1C	-2	-3	-1	14	10
O=C(CCNC(=O)Cn1ccc2ccccc2c1=O)NCCc1ccc(Cl)cc1	-3	-5	-7	-6	14
C/C(=N\OCC(=O)Nn1c(=O)[nH]c2ccccc2c1=O)c1cccs1	-6	-1	174*	-24	10
Cn1c(-[n+]2c(-c3ccccc3)cc(-c3ccccc3)cc2-c2ccccc2)nc2cc([N+](=O)[O-])ccc21	20	-2	1	-22	64*
CCCCn1c(NC(=O)c2ccccc2)c(C#N)c2nc3ccccc3nc21	17	2	-54	85*	67*
CCO[C@@H]1OC(C(=O)Nc2ccccc2)=C[C@H](c2csc3ccccc23)[C@H]1CCCO	9	0	-14	5	-17
C=CCOc1ccc(Br)cc1CNCCCN1CCOCC1	12	-3	5	33	57*
Cc1[nH]ccc2c1[nH]c1cc(=O)ccc12	-11	.	46*	-14	19

Bioassay records from PubChem BioAssay.
